Results from PubChem BioAssay (EPA / NIEHS).
Where “and” joins values, the source holds several entries; their conditions need not be identical. Identical values can stand only once. A structure can be active in one record and inactive in another. Calls of active or inactive are those of the source. The calls were made as follows: active = hit-call score of the fitted dose curve at least 0.9, where 1 is the maximum; inactive = score below 0.9.

Experiments:
[1] = read-out: E-selectin (Homo sapiens) (UniProt P16581); experiment: BSK_SAg_Eselectin: BioMAP Diversity Plus: SAg Assay for Eselectin Biomarker Activity (AID 2283091); conditions: primary human HUVEC with PBMC; actives raise or lower the signal
How it was run: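 E-selectin ELISA readout at 24 h post-dosing in human umbilical vein endothelial cell/PBMC co-culture; gain or loss of signal fitted relative to DMSO baseline.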

[2] = read-out: Monokine induced gamma interferon (MIG), CXCL9 (gene 4283); experiment: BSK_SAg_MIG: BioMAP Diversity Plus: SAg Assay for Monokine induced gamma interferon (MIG) Biomarker Activity (AID 2283092); conditions: primary human HUVEC with PBMC; actives raise or lower the signal
How it was run: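 Values reflect bidirectional fitting of ELISA-measured MIG against DMSO vehicle, taken 24 h after dosing of a co-culture of human umbilical vein endothelial cells and peripheral blood mononuclear cells.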

[3] = BSK_SAg_PBMCCytotoxicity: PBMC Cytotoxicity Assessment in the BioMAP Diversity Plus: SAg Assay (AID 2283093); conditions: primary human HUVEC with PBMC;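 also: PBMC viability measured as Alamar Blue reduction fluorescence at 546/580 nm; fitted both ways against DMSO so a hit may be loss or gain of signal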;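 as to AC50: PBMC superantigen activated with SEB plus TSST-1 one hour after compound addition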
How it was run: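 Alamar Blue reduction (6 h, 546/580 nm) reports PBMC cytotoxicity after 90 h superantigen activation (SEB, TSST-1; 20 ng/mL final each) with 1 h compound pre-treatment. Gain or loss of signal fitted versus DMSO.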

[4] = read-out: Interleukin-8 (IL8), CXCL8 (gene 3576); experiment: BSK_SAg_IL8: BioMAP Diversity Plus: SAg Assay for Interleukin-8 (IL8) Biomarker Activity (AID 2283094); conditions: primary human HUVEC with PBMC; actives raise or lower the signal
How it was run: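 Chemicals were dosed onto a human endothelial–PBMC co-culture, and IL-8 was quantified by ELISA after 24 h. Both increases and decreases were fitted relative to DMSO.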

[5] = BSK_SAg_Proliferation: Cell Proliferation Assessment in the BioMAP Diversity Plus: SAg Assay (AID 2283095); conditions: primary human HUVEC with PBMC;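 also: relative cell number as total protein by SRB absorbance in sub-confluent culture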
How it was run: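 Absorbance of sulforhodamine B at 560 nm reports total protein in a human vascular endothelial/PBMC co-culture after 96 h chemical exposure. Gain or loss of signal is fitted in both directions against DMSO.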

[6] = BSK_SAg_SRB: Viability Assessment in the BioMAP Diversity Plus: SAg Assay (AID 2283096); conditions: primary human HUVEC with PBMC;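 also: cells read one day after compound addition; hits may be either gain or loss of signal compared with DMSO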
How it was run: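 This overt-cytotoxicity endpoint quantifies protein in human endothelial/PBMC co-cultures at 24 h using SRB absorbance (560 nm) after trichloroacetic acid fixation. Values reflect signal change from the DMSO negative control, fitted bidirectionally.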

E-selectin (Homo sapiens), sequence (P16581 whole entry, looked up): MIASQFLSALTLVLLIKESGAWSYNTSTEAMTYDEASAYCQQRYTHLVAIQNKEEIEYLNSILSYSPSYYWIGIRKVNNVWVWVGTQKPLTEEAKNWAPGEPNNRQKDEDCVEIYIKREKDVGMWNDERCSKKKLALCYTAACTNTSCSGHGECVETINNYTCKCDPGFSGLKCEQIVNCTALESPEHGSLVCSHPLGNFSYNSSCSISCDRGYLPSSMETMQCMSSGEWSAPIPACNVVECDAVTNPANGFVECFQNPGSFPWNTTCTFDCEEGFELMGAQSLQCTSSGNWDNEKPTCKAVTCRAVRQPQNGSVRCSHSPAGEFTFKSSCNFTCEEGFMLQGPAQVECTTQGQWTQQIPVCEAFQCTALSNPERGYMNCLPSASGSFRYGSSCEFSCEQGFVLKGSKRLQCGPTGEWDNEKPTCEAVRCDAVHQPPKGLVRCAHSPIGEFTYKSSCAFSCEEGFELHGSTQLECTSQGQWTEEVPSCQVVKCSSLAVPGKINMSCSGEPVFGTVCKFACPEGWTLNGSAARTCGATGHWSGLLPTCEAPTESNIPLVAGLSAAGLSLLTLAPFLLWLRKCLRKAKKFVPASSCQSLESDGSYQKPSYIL

Row | SMILES | outcome [1] | outcome [2] | outcome [3] | outcome [4] | outcome [5] | outcome [6] | AC50 [3] | AC50 [5] | AC50 [1] | AC50 [2] | AC50 [4] | AC50 [6]
1 | O=C(O)CCC(F)(F)C(F)(F)C(F)(F)C(F)(F)C(F)(F)C(F)(F)F | inactive | inactive | inactive | inactive | inactive | inactive | – | – | – | – | – | –
2 | CCCCCCCCCCCCOS(=O)(=O)O | inactive | inactive | inactive | inactive | inactive | inactive | – | – | – | – | – | –
3 | Cc1ccc(N=Nc2c(O)ccc3ccccc23)c(C)c1 | inactive | inactive | – | inactive | – | inactive | 4.15 µM (active) | 4.79 µM (active) | – | – | – | –
4 | CC[N+](CC)(CC)Cc1ccccc1 | inactive | inactive | inactive | inactive | inactive | inactive | – | – | – | – | – | –
5 | O=C(c1ccccc1)c1ccccc1 | inactive | inactive | inactive | inactive | inactive | inactive | – | – | – | – | – | –
6 | C=CC(C)(CCC=C(C)C)OC(C)=O (stereo unspecified) | inactive | inactive | inactive | inactive | inactive | inactive | – | – | – | – | – | –
7 | OCC(F)(F)C(F)(F)C(F)(F)C(F)(F)C(F)(F)C(F)(F)C(F)(F)C(F)(F)C(F)(F)C(F)(F)C(F)(F)F | inactive | inactive | – | inactive | – | inactive | 115 nM (active) and 64.1 nM (active) | 476 nM (active) and 63.9 nM (active) | – | – | – | –
8 | O=C1c2ccc(O)c(O)c2C(=O)c2c(O)ccc(O)c21 | inactive | inactive | inactive | inactive | inactive | inactive | – | – | – | – | – | –
9 | CC1=NN(c2ccccc2)C(=O)C1 | inactive | inactive | inactive | inactive | inactive | inactive | – | – | – | – | – | –
10 | C[C@]12CC[C@@H]3c4ccc(O)cc4CC[C@H]3[C@@H]1C[C@@H](O)[C@@H]2O | inactive | inactive | inactive | inactive | inactive | inactive | – | – | – | – | – | –
11 | CN(CCO)S(=O)(=O)C(F)(F)C(F)(F)C(F)(F)C(F)(F)C(F)(F)C(F)(F)C(F)(F)C(F)(F)F | inactive | inactive | inactive | inactive | inactive | inactive | – | – | – | – | – | –
12 | C=CC(=O)OCCC(F)(F)C(F)(F)C(F)(F)C(F)(F)C(F)(F)C(F)(F)C(F)(F)C(F)(F)F | inactive | inactive | inactive | inactive | inactive | inactive | – | – | – | – | – | –
13 | O=P(O)(O)CCC(F)(F)C(F)(F)C(F)(F)C(F)(F)C(F)(F)C(F)(F)F | inactive | inactive | inactive | inactive | inactive | inactive | – | – | – | – | – | –
14 | COc1cccc(O)c1 | inactive | inactive | inactive | inactive | inactive | inactive | – | – | – | – | – | –
15 | OCCN1CN(CCO)CN(CCO)C1 | – | – | – | – | – | – | 27 µM (active) | 26 µM (active) | 20 µM (active) | 33.1 µM (active) | 13.1 µM (active) | 33.4 µM (active)
16 | Oc1c(Cl)cc(Cl)cc1Sc1cc(Cl)cc(Cl)c1O | – | – | – | – | – | – | 29.1 µM (active) and 30 µM (active) | 5.29 µM (active) and 5.92 µM (active) | 8.08 µM (active) and 7.11 µM (active) | 12.4 µM (active) and 12 µM (active) | 4.54 µM (active) and 5.28 µM (active) | 23.8 µM (active) and 17.2 µM (active)
17 | CCCCC=O | inactive | inactive | inactive | inactive | inactive | inactive | – | – | – | – | – | –
18 | CC(C)(C)c1ccc(O)c(O)c1 | – | – | – | – | – | – | 3.06 µM (active) | 2.68 µM (active) | 19.2 µM (active) | 34.8 µM (active) | 20 µM (active) | 29.1 µM (active)
19 | CCCCCCCCCCCC | inactive | inactive | inactive | inactive | inactive | inactive | – | 36.6 µM (active) | – | – | – | –
20 | O=S(=O)(O)C(F)(F)C(F)(F)C(F)(F)C(F)(F)C(F)(F)C(F)(F)C(F)(F)C(F)(F)C(F)(F)C(F)(F)F | inactive | inactive | inactive | inactive | inactive | inactive | – | – | 7.15 µM (active) | – | – | 13.2 µM (active)
21 | Cc1ccc(C(=O)c2ccccc2)cc1 | inactive | inactive | inactive | inactive | inactive | inactive | – | – | – | – | – | –
22 | Cc1cccc2c1ccc1ccccc12 | inactive | inactive | inactive | inactive | inactive | inactive | – | – | – | – | – | –
23 | CN(C)c1ccc(C(=C2C=CC(=[N+](C)C)C=C2)c2ccccc2)cc1 | – | – | – | – | – | – | 0.481 µM (active) | 0.0153 µM (active) | 0.0082 µM (active) | 0.132 µM (active) | 2.78 µM (active) | 0.0747 µM (active)
24 | CN(C)CCOC(c1ccccc1)c1ccccc1 | inactive | inactive | inactive | inactive | inactive | inactive | – | – | – | – | – | –
25 | C=COC(=O)C(C)(C)CCCCCC | – | inactive | – | inactive | – | – | 36.8 µM (active) | 30.7 µM (active) | 32.2 µM (active) | – | – | 36.1 µM (active)
26 | O=C(CC(=O)C(F)(F)C(F)(F)C(F)(F)F)c1cccs1 | – | – | – | – | – | – | 44.8 µM (active) and 43.6 µM (active) | 13.5 µM (active) and 13.3 µM (active) | 30 µM (active) and 43.1 µM (active) | 48.3 µM (active) and 53.4 µM (active) | 3.52 µM (active) and 10.7 µM (active) | 29.9 µM (active) and 48.5 µM (active)
27 | NC(=NCCCCCCN=C(N)/N=C(\N)Nc1ccc(Cl)cc1)/N=C(\N)Nc1ccc(Cl)cc1 | – | – | – | – | – | – | 7.06 µM (active) | 2.72 µM (active) | 5.02 µM (active) | 7.58 µM (active) | 0.896 µM (active) | 4.89 µM (active)
28 | C=CC(=C)CC/C=C(\C)CCC=C(C)C | inactive | inactive | inactive | inactive | inactive | inactive | – | – | – | – | – | –
